The supplement of paper PMC3545927
The list shows a part of the results. The true hit rate is not given.

Biological target: furin, P09958
Assay: furin cleavage Z-score vs untreated control; higher = more cleavage, active = 3.5 or more, inactive = 1 or less, 8 variable residues between constant flanks
Procedure, shortened: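 The cleavage Z-score was derived for purified furin acting on 8-mer peptides held on magnetic beads and fused to a cDNA oligonucleotide. Digests lasted 7.5, 15 or 30 min at 1:10 enzyme:substrate in 50 mM HEPES pH 7.5 with CaCl2 and NaCl. Sequencing counts of released DNA, log-transformed against furin-free reactions, were lowess-adjusted and scaled by median absolute deviation.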

furin, P09958, sequence (P09958 whole entry): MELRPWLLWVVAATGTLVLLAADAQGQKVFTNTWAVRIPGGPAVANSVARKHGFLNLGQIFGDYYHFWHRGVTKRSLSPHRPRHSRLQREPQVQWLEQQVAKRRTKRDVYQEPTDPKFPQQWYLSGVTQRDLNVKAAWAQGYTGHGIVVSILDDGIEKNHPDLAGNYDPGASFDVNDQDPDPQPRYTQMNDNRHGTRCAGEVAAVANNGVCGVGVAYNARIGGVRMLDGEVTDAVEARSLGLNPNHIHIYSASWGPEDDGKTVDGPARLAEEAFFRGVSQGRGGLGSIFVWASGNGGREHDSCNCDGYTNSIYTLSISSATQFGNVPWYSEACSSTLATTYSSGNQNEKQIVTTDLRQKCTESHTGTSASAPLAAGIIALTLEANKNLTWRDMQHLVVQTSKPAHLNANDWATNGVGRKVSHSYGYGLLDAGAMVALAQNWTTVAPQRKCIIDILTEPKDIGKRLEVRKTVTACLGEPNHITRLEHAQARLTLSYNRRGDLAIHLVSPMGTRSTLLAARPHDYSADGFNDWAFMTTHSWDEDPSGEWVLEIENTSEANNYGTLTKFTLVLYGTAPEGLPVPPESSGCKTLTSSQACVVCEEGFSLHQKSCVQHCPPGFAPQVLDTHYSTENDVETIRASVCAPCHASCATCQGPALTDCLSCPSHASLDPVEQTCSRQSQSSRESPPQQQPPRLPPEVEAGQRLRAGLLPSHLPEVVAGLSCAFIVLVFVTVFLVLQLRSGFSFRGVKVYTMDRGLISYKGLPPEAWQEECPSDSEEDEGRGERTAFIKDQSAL

Sequence	furin cleavage Z-score (7.5 min)	furin cleavage Z-score (15 min)	furin cleavage Z-score (30 min)
CASWDQMWKCAGNASASA [HC962]	1.5	-0.918 (inactive)	-0.53 (inactive)
CAAAEEQKLPAGNASASA [HC1378]	-1.36 (inactive)	-0.838 (inactive)	-1.05 (inactive)
CAWMNRLIAFAGNASASA [HC1118]	0.154 (inactive)	0.647 (inactive)	1.16
CAHVPCHRPSAGNASASA [HC2315]	1.79	0.404 (inactive)	0.971 (inactive)
CAMNECSQHLAGNASASA [HC1701]	-0.476 (inactive)	0.465 (inactive)	1.3
CAEGVVCCSMAGNASASA [HC2136]	0.615 (inactive)	1.53	-0.0256 (inactive)
CAEVLYREFDAGNASASA [HC1010]	-0.000681 (inactive)	-0.163 (inactive)	-0.163 (inactive)
CARGRRKKKCAGNASASA [FS-1398]	0.559 (inactive)	2.05	2.1
CARGRRRRRTAGNASASA [FS-1399]	6.1 (active)	5.39 (active)	6 (active)
CAPVVPQSFQAGNASASA [HC769]	0.521 (inactive)	-0.599 (inactive)	-1.31 (inactive)
CARQKRREERAGNASASA [FS-1865]	-0.0741 (inactive)	1.57	0.905 (inactive)
CARVKRPQLMAGNASASA [FS-2532]	1.35	-0.179 (inactive)	-0.384 (inactive)
CARVKRVSHSAGNASASA [FS-2619]	-0.25 (inactive)	0.383 (inactive)	1.16
CARVKRYRQSAGNASASA [FS-2243]	3.13	4.29 (active)	5.21 (active)
CAEVPCHRQSAGNASASA [HC2402]	0.566 (inactive)	0.909 (inactive)	1.17
CARQKRNKIPAGNASASA [FS-2290]	0.00727 (inactive)	-0.821 (inactive)	0.672 (inactive)
CARVPRDWDPAGNASASA [FS-1940]	-0.333 (inactive)	-0.446 (inactive)	1.11
CARVKRRLLMAGNASASA [FS-2318]	1.78	2.84	5.21 (active)
CARQKRRAKPAGNASASA [FS-1864]	5.33 (active)	6.71 (active)	6.66 (active)
CARVKRRADPAGNASASA [FS-2197]	8.92 (active)	9.27 (active)	8.27 (active)
CAVMCCSMSYAGNASASA [HC2006]	0.223 (inactive)	0.521 (inactive)	0.261 (inactive)
CAVVCCPMSYAGNASASA [HC120]	-0.00854 (inactive)	1.19	0.154 (inactive)

Sequence	furin cleavage Z-score (7.5 min)	furin cleavage Z-score (15 min)	furin cleavage Z-score (30 min)
CARVKRRIENAGNASASA [FS-2533]	4.86 (active)	7.07 (active)	8.34 (active)
CARVKRTHVPAGNASASA [FS-2242]	4.22 (active)	8.01 (active)	3.97 (active)
CARVKRPIENAGNASASA [FS-2531]	-0.853 (inactive)	0.717 (inactive)	-0.955 (inactive)
CARVKRQKISAGNASASA [FS-1939]	2.51	3.08	4.8 (active)
CARSFRRIAGAGNASASA [FS-2804]	-0.414 (inactive)	-1.36 (inactive)	-1.34 (inactive)
CARVKRFIQEAGNASASA [FS-2099]	5.75 (active)	5.53 (active)	5.92 (active)
CASTMCSAHLAGNASASA [HC2506]	-0.111 (inactive)	1.36	2.15
CADSMEECSQAGNASASA [HC1817]	1.19	1.94	0.888 (inactive)
CAEYEVPCHRAGNASASA [HC2449]	-0.191 (inactive)	0.0222 (inactive)	-0.958 (inactive)
CANSSRSKKPAGNASASA [FS-947]	-0.794 (inactive)	-0.615 (inactive)	-1.7 (inactive)
CARVKRNILAAGNASASA [FS-1872]	5.27 (active)	8.45 (active)	8.24 (active)
CARSIRDILAAGNASASA [FS-1840]	-1.31 (inactive)	1.74	2.38
CACVLRSKRDAGNASASA [FS-406]	9.82 (active)	8.74 (active)	6.13 (active)
CACVSRSKRDAGNASASA [FS-407]	13 (active)	10.3 (active)	7.76 (active)
CAHWSMSKRDAGNASASA [FS-335]	-1.15 (inactive)	0.288 (inactive)	0.917 (inactive)
CASTPCSANLAGNASASA [HC2561]	0.829 (inactive)	0.852 (inactive)	0.011 (inactive)
CADVVTKLPLAGNASASA [HC1459]	0.775 (inactive)	0.418 (inactive)	0.0796 (inactive)
CARTSRRKRAAGNASASA [FS-1274]	10.3 (active)	9.52 (active)	6.92 (active)
CARTSRRKRYAGNASASA [FS-958]	11.4 (active)	13.5 (active)	9.45 (active)
CAPLAVMGSSAGNASASA [HC1462]	0.481 (inactive)	1.18	-0.14 (inactive)
CAFTEAMTRYAGNASASA [HC1540]	1.26	-0.149 (inactive)	-0.331 (inactive)
CAPKARRKRYAGNASASA [FS-619]	11.3 (active)	13.4 (active)	11.2 (active)
